The values below come from PubChem BioAssay (EPA / NIEHS).

By AC50 is commonly meant the midpoint of the concentration-response curve, whichever way the signal moves.

Activity calls are given as the source filed them. The calls were made as follows: active = hit-call score of the fitted dose curve at least 0.9, where 1 is the maximum; inconclusive = response in the unintended direction; inactive = score below 0.9.

human CYP1A2, CYP1A2 (gene 1544), sequence (P05177 whole entry, looked up): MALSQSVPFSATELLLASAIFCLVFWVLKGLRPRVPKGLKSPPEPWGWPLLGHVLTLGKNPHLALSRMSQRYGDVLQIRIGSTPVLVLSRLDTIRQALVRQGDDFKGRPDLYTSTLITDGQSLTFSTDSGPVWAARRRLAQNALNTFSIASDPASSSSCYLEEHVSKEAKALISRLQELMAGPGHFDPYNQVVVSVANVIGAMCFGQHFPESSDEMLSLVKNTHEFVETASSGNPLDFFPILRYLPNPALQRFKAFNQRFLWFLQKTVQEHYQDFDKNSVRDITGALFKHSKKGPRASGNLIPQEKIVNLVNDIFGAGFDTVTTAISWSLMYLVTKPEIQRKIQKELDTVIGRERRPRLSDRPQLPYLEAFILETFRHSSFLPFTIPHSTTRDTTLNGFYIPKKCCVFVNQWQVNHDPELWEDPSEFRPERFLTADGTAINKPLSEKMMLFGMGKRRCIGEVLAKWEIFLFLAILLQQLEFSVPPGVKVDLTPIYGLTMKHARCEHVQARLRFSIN

This assay addresses human CYP1A2, CYP1A2 (gene 1544) (UniProt P05177). As to the kind of experiment: NVS_ADME_hCYP1A2: NovaScreen (NVS) CYP450-related Enzyme Activity (ADME) Assay for human CYP1A2 (AID 2283102).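 Also: potency for inhibition since loss of fluorescence marks reduced CYP1A2 activity.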 Here is the method: NVS_ADME_hCYP1A2 is a biochemical, single-readout assay that uses extracted gene-proteins from insect cells in a cell-free assay. Measurements were taken 0.5 hour after chemical dosing in a 96-well plate.NVS_ADME_hCYP1A2 is one of one assay component(s) measured or calculated from the NVS_ADME_hCYP1A2 assay. It is designed to make measurements of enzyme activity, a form of enzyme reporter, as detected with fluorescence intensity signals by Fluorescence technology.Data from the assay component NVS_ADME_hCYP1A2 was analyzed into 1 assay endpoint. This assay endpoint, NVS_ADME_hCYP1A2, was analyzed in the positive analysis fitting direction relative to Acetonitrile as the negative control and baseline of activity. Using a type of enzyme reporter, loss-of-signal activity can be used to understand changes in the enzymatic activity as they relate to the gene CYP1A2. Furthermore, this assay endpoint can be referred to as a primary readout, because this assay has produced multiple assay endpoints where this one serves a enzymatic activity function. To generalize the intended target to other relatable targets, this assay endpoint is annotated to the cyp intended target family, where the subfamily is xenobiotic metabolism.
Binding assays used specific radioligands (tritiated, iodinated) with non-radioactive competitive displacement ligands in agonist or antagonist protocols (as indicated) and various reference compounds and inhibitors to titrate specific binding to receptors and transporters. Most enzyme assays (CYPs, kinases, phosphatases, proteases, HDACs) used recombinant protein and specific substrates (fluorescence mostly, some colorimetric and radioactive) and inhibitors, followed by a biochemical separation of substrate and product. All assays for the biochemical HTS were initially run in duplicate at a single concentration (10 uM for CYP450 assays and 25 uM for all others). […] Each assay was run with positive and negative controls, and concurrent controls on every plate. The follow-up (secondary) screen tested active chemical-pairs in concentration series, as well as a few additional assays not tested in the primary screen, some selected negative inactives, and several cases re-run in the concentration series for confirmatory purposes.
In the case of `CNC(=O)Oc1cccc2ccccc12`, the AC50 is 5.35 µM (active).
Under `CC(C)Oc1cccc(NC(=O)c2ccccc2C(F)(F)F)c1` stands 6.37 µM (active); under `CSC(=O)c1c(C(F)F)nc(C(F)(F)F)c(C(=O)SC)c1CC(C)C`, 3.3 µM (active); under `COC(=O)c1c(C(F)F)nc(C(F)(F)F)c(C2=NCCS2)c1CC(C)C`, 0.561 µM (active).
With `CCOP(=O)(OCC)Oc1nc(Cl)c(Cl)cc1Cl`, the AC50 is 3.36 µM (active).
Under `CCNP(=S)(OC)O/C(C)=C/C(=O)OC(C)C` (stereo not drawn) stands 5.76 µM (active); under `CC(C)NC(=O)N1CC(=O)N(c2cc(Cl)cc(Cl)c2)C1=O`, 5.75 µM (active).
As for `COP(=S)(OC)SCn1nnc2ccccc2c1=O`, the half-maximal activity concentration (AC50) was 2.79 µM (active).
To `O=C1C2CC=CCC2C(=O)N1SC(Cl)(Cl)Cl` (stereo not drawn) belongs 6.89 µM (active).
To `N#Cc1c[nH]cc1-c1cccc2c1OC(F)(F)O2` belongs 0.353 µM (active).
To `CCN(CC)c1nc(C)cc(OP(=S)(OC)OC)n1` belongs 1.41 µM (active); to `COP(=S)(OC)Oc1ccc([N+](=O)[O-])c(C)c1`, 0.516 µM (active).
Consider `COc1ccc(-c2ccccc2)cc1NNC(=O)OC(C)C`, for which the half-maximal activity concentration (AC50) was 0.956 µM (active).
